Assay results reported in ChEMBL document CHEMBL4296182, “CO-ADD screening of NIH NCI Diversity Set V”.
For part of these data: Entries with a potency or affinity are not part of this list.

Experiments:
[1] = test system: Staphylococcus aureus; test: Antibacterial activity against Staphylococcus aureus MRSA ATCC 43300 (CO-ADD:GP_020); MIC in CAMBH media using NBS plates, by Resazurin F(560/590); format: functional; conditions: Concentration 20 uM, ASSAY_TEST Inhibition of Bacterial Growth, detection method Resazurin, Fluorescence (ex560/em590), MEDIA CAMHB, plate type 384well, CORNING #3640, time 18 hr
[2] = test system: Acinetobacter baumannii; test: Antibacterial activity against Acinetobacter baumannii ATCC 19606 (CO-ADD:GN_034); MIC in CAMBH media using NBS plates, by Resazurin F(560/590); format: functional; conditions: Concentration 20 uM, ASSAY_TEST Inhibition of Bacterial Growth, detection method Resazurin, Fluorescence (ex560/em590), MEDIA CAMHB, plate type 384well, CORNING #3640, time 18 hr
[3] = test system: Escherichia coli; test: Antibacterial activity against Escherichia coli ATCC 25922 (CO-ADD:GN_001); MIC in CAMBH media using NBS plates, by Resazurin F(560/590); format: functional; conditions: Concentration 20 uM, ASSAY_TEST Inhibition of Bacterial Growth, detection method Resazurin, Fluorescence (ex560/em590), MEDIA CAMHB, plate type 384well, CORNING #3640, time 18 hr
[4] = test system: Klebsiella pneumoniae; conditions: Concentration 20 uM; ASSAY_TEST Inhibition of Bacterial Growth; detection method Absorption (OD600); MEDIA CAMHB; plate type 384well; NBS; CORNING #3640; time 18 hr
[5] = test system: Candida albicans; conditions: 20 µM
[6] = test system: Cryptococcus neoformans; conditions: Concentration 20 uM; ASSAY_TEST Inhibition of Fungal Growth; detection method Resazurin; Absorption (OD600-OD570); plate type 384well; NBS; CORNING #3640

SMILES | Inhibition [1] [%] | Inhibition [2] [%] | Inhibition [3] [%] | Inhibition [4] [%] | Inhibition [5] [%] | Inhibition [6] [%]
Oc1ccc(Cc2ccccc2Cl)c(O)c1 | 14.48 | -16.11 | 10.23 | 8.44 | -1.58 | -12.35
Cc1ccc(C(=N)Nc2ccccc2)cc1 | 11.04 | 15.63 | 1.43 | 18.31 | 3.37 | -4.07
COc1ccc(/N=N/c2ccc(N)nc2N)cc1 | 0.3 | -8.88 | 5.08 | 7.55 | 4.94 | -6.06
O=P(O)(O)c1cc(-c2ccccc2)oc1-c1ccccc1 | -4.92 | 9.92 | 13.72 | 15.02 | 5.26 | -17.53
CCCCCc1cc(O)nc(S)n1 | 5.4 | -7.23 | 3.05 | 2.8 | 1.05 | -4.11
CSc1nnc(-c2cccs2)[nH]1 | 9.02 | -12.85 | 11.01 | 0.04 | 1.33 | -11.54
CCOC(=O)C1C(=O)C(=O)N(C(C)C)C1C(=O)OCC (stereo not given) | 9.9 | 14.67 | -8.18 | 12.15 | 4.37 | 17.48
CNc1ncnc2c1cnn2C1CCCCO1 (stereo not given) | 3.48 | -13.53 | 9.64 | 6.75 | -2.26 | -11.76
Cc1cc(=O)[nH]c(N)n1 | 9.55 | -6.26 | 2.4 | 1.73 | 3.77 | -0.62
O=c1cc(-c2ccccc2)[nH]c2cc(-c3ccco3)nn12 | 0.84 | -12.67 | 11.9 | 14.24 | -0.13 | -17.18
CCCCCC(=O)C(=O)c1ccc(O)cc1O | 10.4 | 8.8 | -2.2 | 16.02 | 6.66 | -6.56
Clc1[nH]cnc2nccc1-2 | 1.4 | -14.17 | 0.3 | 29.26 | 1.22 | -2.5
CCCCOc1ccc(NC(=O)Nc2nnc(C)s2)cc1 | 12.15 | 11.82 | 5.52 | 16.37 | -3.65 | -3.97
COc1cc(CC(=O)C(=O)O)oc(=O)c1 | 12.14 | 6.41 | -2.06 | 12.51 | 3.8 | -8.52
CO/N=C1/C=C(C)C(=O)C(C)=C1C | 4.57 | -1.27 | 14.83 | 1.18 | -2 | -4.8
O=C(O)c1cnn2c(S)ncnc12 | 16.65 | -14.23 | 9.48 | 8.17 | -0.99 | -3.32
CC1CC=C(O)C12OCC(C)(C)CO2 (stereo not given) | 3.19 | -6.5 | 5.59 | 14.38 | 0.02 | -5.4
O=C(O)Cc1sc(O)nc1O | 3.49 | -13.46 | 1.48 | 28.66 | 28.5 | -2.77
COc1cccc(NC(S)=Nc2ccc(O)cc2)c1 | -0.11 | -11.24 | 8.79 | 5.3 | 8.24 | -9.84
CC(C)NCC1CCc2cc(CO)c([N+](=O)[O-])cc2N1 (stereo not given) [OXAMNIQUINE] | 9.47 | -13.41 | 4.95 | 3.1 | 2.55 | -8.23
CC12CCC(C1)C(C)(C)C2OC(=O)c1ccccc1C(=O)O (stereo not given) | 7.81 | -7.81 | -3.09 | 22.55 | 4.22 | -18.67
NC(S)=Nc1cccc(Cl)c1 | 9.52 | -8.51 | 1.81 | 0.23 | 2.81 | -2.86
Cn1ncc2c(O)nc(N)nc21 | 6 | -7.72 | 12.24 | 14.42 | -0.53 | 20.28
COc1ccc(C(=O)Oc2cccnc2O)cc1 | -4.34 | 16.28 | -5.51 | 12.02 | 4.27 | -4.22
CC(C)(C)c1ccc(C(=O)Nc2ccc(S(N)(=O)=O)cc2)cc1 | 29.14 | 5.57 | 7.06 | 7.59 | 2.9 | -15.62

SMILES | Inhibition [1] [%] | Inhibition [2] [%] | Inhibition [3] [%] | Inhibition [4] [%] | Inhibition [5] [%] | Inhibition [6] [%]
Oc1ccc(N/C(S)=N/c2ccccc2)cc1 | -2.99 | 11.99 | -4.05 | 4.37 | 4.77 | 2.65
Nc1ccccc1SC1CC(=O)N(c2ccc(Cl)c(Cl)c2)C1=O (stereo not given) | 1.48 | 12.22 | 0.8 | 8.81 | 8.62 | -1.72
COc1ccc2c3c([nH]c2c1)[C@H]1C[C@H]2[C@H](C[C@@H](O)[C@H](OC)[C@H]2C(=O)O)CN1CC3 | 6.35 | 2.79 | -2.06 | 4.58 | -1.6 | -3.05
Cl.Nc1ncnc2c(C3OC(CO)C(O)C3O)c[nH]c12 (stereo not given) | 3.2 | 11.32 | -11.86 | 9.96 | 2.09 | -0.14
COC(=O)c1ccc(Cn2cnc3c(Cl)ncnc32)cc1 | -16.45 | 0.57 | -10.62 | 2.87 | -1.99 | 15.29
CC(C)N(Cc1ccccc1)S(=O)(=O)c1nc(C(C)(C)C)n[nH]1 | 14.24 | 7.66 | 0.73 | 17.58 | 0.76 | -4.79
O=CN/C=C\c1cc(O)ccc1O | -18.33 | -7.5 | -8.61 | 6.52 | 4.27 | 7.81
COc1ccc2nc3cc(Cl)ccc3c(C#N)c2c1 | 10.22 | 12.04 | 6.91 | 7.74 | 4.11 | -4.51
C1CCc2nc3c(nc2C1)CCCC3 | 13.53 | -4.6 | 11.61 | 13.7 | 1.61 | -2.79
CC(=O)O.N=c1ccn2c(n1)OC1C(O)C(CO)OC12 (stereo not given) | 0.21 | -10.07 | 8.11 | 17.17 | -0.52 | -12.02
O=C1NCCc2c1[nH]c1ccccc21 | -13.58 | -2.97 | -11.15 | 6.5 | 2.99 | -7.2
O=C(Oc1ccccc1)c1cccc2cccc(C(=O)Oc3ccccc3)c12 | 17.84 | 0.5 | -0.78 | 14.06 | 7.13 | -3.03
Nc1nc(N)nc(-c2ccccc2-c2nc(N)nc(N)n2)n1 | 10.97 | 8.5 | -2.58 | 13.54 | 6.82 | -8.57
CCN(CC)CCNC(=O)C(Cl)=C1C(Cl)=C(Cl)C(Cl)=C1Cl | 7.61 | 6.92 | -4.74 | 29.33 | 1.86 | -2.01
O=C(NC(=S)Nc1cc(Cl)ccc1O)c1cccc(Br)c1 | 15.1 | 1.75 | -0.44 | 14.73 | -2.09 | -0.86
CCN(CC)Cc1cc2[nH]c3c4ccc(Cl)cc4ncc3c2cc1OC | 9.09 | 18.93 | -2.05 | 30.45 | -0.29 | -5.75
Cc1n[nH]c2c([N+](=O)[O-])c(=O)[nH]c(=O)n12 | 3.86 | -12.95 | 12.3 | 7.43 | 0.29 | -13.65
COC(=O)c1c(-c2ccccc2)[nH]c(-c2nccc3ccccc23)c1C(=O)OC | 3.54 | 6.34 | 1.46 | 12.08 | 2.5 | -2.2
CC1(c2ccc3ccccc3c2)CCC(=O)O1 (stereo not given) | 11.1 | -6.13 | 7.71 | 5.94 | 2.15 | -9.46
CCOC(=O)Nc1ccc(C(=O)/C=C/c2ccccc2)cc1 | 8.55 | 3.76 | -2.1 | 17.43 | 6.26 | -5.25
Cc1ccc(NC(=O)Nc2ccccc2C(N)=O)cc1 | -6.86 | -15.18 | 6.22 | 4.47 | 1.66 | -13.76
CCOC(=O)C1CC(C)=C(C)CC1C(=O)O (stereo not given) | -6.63 | 13.31 | 5.04 | 7.81 | 6.96 | -10.63
c1ccc2sc(SCSc3nc4ccccc4s3)nc2c1 | -0.38 | -17.15 | 3.51 | 4.08 | 12.5 | -13.87
Cc1cc(O)c(C(C)C)cc1NC(=O)Nc1cccc2ccccc12 | -3.74 | -15.42 | 2.96 | 4.38 | 8.57 | -2.63
Cc1c(Cl)cccc1Nc1ncccc1C(=O)OCC(O)CO (stereo not given) [CLONIXERIL] | 16.87 | 6.56 | -0.19 | 9.09 | -1.76 | -6.15
